The source of these data is PubChem BioAssay AID1851 (National Center for Advancing Translational Sciences (NCATS), 2009).

“And” between values parts separate entries of the source, which are not always exact repeats. Equal values may be shown once. The campaign covered roughly 16,000 compounds. About 4,000 (25%) were called active. Roughly 26% stayed inconclusive and do not appear here. A selection follows. Values without a mark were called inactive. Calls come from the whole dose curve; as a rule, active = well fitted curve in the direction sought with a large enough effect; inconclusive = small, poorly fitted or top-dose-only effect, or effect the other way; inactive = no such curve, though single readings can be large or run the other way.
% is set by controls: 0 for no effect and ±100 for the full control effect.

Chain of Cytochrome P450 2C9 (Homo sapiens) (P11712 whole entry, looked up): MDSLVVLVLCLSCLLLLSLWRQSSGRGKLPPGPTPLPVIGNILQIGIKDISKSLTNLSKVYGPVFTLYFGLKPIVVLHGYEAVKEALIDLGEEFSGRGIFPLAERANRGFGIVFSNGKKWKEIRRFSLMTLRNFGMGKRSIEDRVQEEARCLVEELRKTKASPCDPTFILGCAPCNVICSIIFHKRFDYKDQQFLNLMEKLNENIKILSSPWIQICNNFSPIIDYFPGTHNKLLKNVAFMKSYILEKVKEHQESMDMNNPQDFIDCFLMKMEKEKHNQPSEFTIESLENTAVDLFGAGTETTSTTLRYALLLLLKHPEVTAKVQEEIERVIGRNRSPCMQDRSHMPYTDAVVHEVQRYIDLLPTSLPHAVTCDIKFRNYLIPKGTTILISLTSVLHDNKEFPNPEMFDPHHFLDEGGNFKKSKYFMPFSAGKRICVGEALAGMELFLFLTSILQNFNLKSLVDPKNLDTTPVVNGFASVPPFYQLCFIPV

This assay addresses Cytochrome P450 2C9 (Homo sapiens) (UniProt P11712). In words: Cytochrome panel assay with activity outcomes. Particulars: recombinant CYP, pro-luciferin dealkylation, luminescence, p450-cyp2c9; series mostly up to 57.1 µM; activity, negative = inhibition: at the top concentration.
Take `COc1ccccc1CNc1ncncc1-c1cccnc1`: the activity, negative = inhibition is -1.61% [at 2.29 µM].

Consider `COc1ccc(CNc2ncncc2-c2ccc(C(=O)N(C)C)cc2)c(OC)c1`, for which the activity, negative = inhibition was -28.8% [at 2.29 µM].

Take `Nc1nc(Cl)nc2c1ncn2[C@@H]1O[C@@H](COP(=O)(O)OP(=O)(O)OP(=O)(O)O)[C@@H](O)[C@H]1O`: the “activity, negative = inhibition” value is 18.3%.

For the molecule `CCOC(=O)Cc1csc(NC(=O)CCCCCN2C(=O)c3ccccc3C2=O)n1`, the AC50 was 1.26 µM (active).

For `O=C(O)C1(C(=O)O)CCN(S(=O)(=O)c2ccccc2)CC1`, the activity, negative = inhibition is -9.03% [at 11.4 µM].

For the molecule `O=S(=O)(Nc1nc(-c2sccc2Cl)cs1)c1cc(Cl)ccc1Cl`, the AC50 is 0.631 µM (active).

With `CC(C)(C[C@@]1(C)NC(=O)NC1=O)OCc1ccccc1`, the activity, negative = inhibition was 9.56% [at 11.4 µM].

Turning to `Cc1cc(CNC(=O)[C@@H]2C[C@H]2[C@@H](NP(=O)(c2ccccc2)c2ccccc2)c2ccccc2)nn1C`, the “activity, negative = inhibition” value was -1.27%.

As for `COc1cc(C)ccc1OCCOc1cc(C)ccc1Cl`, the AC50 was 0.794 µM (active).

For `CCOC(=O)C(=CNCC(=O)O)C(=O)OCC`, the “activity, negative = inhibition” value is -3.32%.

In the case of `Cc1ccc(NC2c3ncccc3C(=O)N2Cc2ccc(F)cc2)cc1` (stereo unspecified), the half-maximal activity concentration (AC50) was 15.8 µM (active).

`CCOC(=O)C1=C(CSc2nc3ccccc3s2)NC(=O)NC1c1cc(C)ccc1C` (stereo unspecified): the AC50 is 3.55 µM (active).

In the case of `O=C1C[C@@H](O)[C@@H](O)[C@H]2[C@@H]3C(=O)N(Cc4ccc5c(c4)OCO5)C(=O)[C@@H]3CC[C@H]12`, the activity, negative = inhibition is -7.97% [at 11.4 µM] and -24% [at 11.4 µM].

For `Cc1[nH]nc(N2CCCCCC2)c1[N+](=O)[O-]`, the AC50 was 17.8 µM (active).

Consider `Cc1nc2cncnc2n(Cc2ccccc2)c1=O`, for which the AC50 is 15.8 µM (active).

Turning to `CCC(C)NC(=O)C1c2cc(OC)c(OC)cc2C(=O)N(C)C1c1cccs1` (stereo unspecified), the “activity, negative = inhibition” value was 4.6%.

As to `CO[C@H]1COC(=O)C/C=C\[C@@H](C)[C@H](OC)COC(=O)[C@H]2CCCN2C(=O)C/C=C\[C@@H]1C`, the “activity, negative = inhibition” value was 12.3% [at 11.4 µM].

For `Cc1cc(N(CN2CCCC2=O)C(=O)c2ccc(F)cc2)no1`, the “activity, negative = inhibition” value is 20.9%.

On to `c1ccc(CN2CCC3(CCCc4ccccc43)CC2)cc1`, for which the “activity, negative = inhibition” value was -8.57%.

`Cc1cc(NC(=O)COc2ccc(Cl)cc2Cl)n(-c2ccccc2)n1`: the AC50 is 2.51 µM (active).

Turning to `O=S(=O)(c1ccccc1)N1CCN(c2cc(-c3ccccc3)nc3ncnn23)CC1`, the concentration at half-maximal activity (AC50) is 12.6 µM (active).

For `Cc1cnc(CNc2cc(-c3ccccc3Cl)ncn2)cn1`, the activity, negative = inhibition was 8.89% [at 2.29 µM].

Turning to `CN1CCN(c2nc(-c3ccccc3)cc(C(F)(F)F)n2)CC1`, the “activity, negative = inhibition” value is -8.43%.

For the molecule `O=C(Nc1ccc(S(=O)(=O)N2CCOCC2)cc1)c1ccc(CN2CCc3ccccc3C2)cc1`, the AC50 is 8.91 µM (active).

Regarding `COCCCNC(=O)C1CC(=O)N(Cc2ccc(OC)cc2)C1` (stereo unspecified), the “activity, negative = inhibition” value was 7.71%.

For the molecule `O=C(O)CC1(CC(=O)O)Nc2ccccc2SC1=O`, the activity, negative = inhibition is -2.99% [at 11.4 µM].

With `CC(C)(C)c1ccc(OCC(=O)NNC(=O)Cc2cccs2)cc1`, the “activity, negative = inhibition” value was 28.7%.

As to `COc1ncc2nc(-c3cc(F)cc(F)c3)c(=O)n(C[C@H]3CCCO3)c2n1`, the “activity, negative = inhibition” value was -21.8%.

In the case of `COc1ccc(NC(=O)c2cc(S(=O)(=O)N3CCS(=O)(=O)CC3)ccc2Cl)cc1`, the “activity, negative = inhibition” value was -7.18%.

Regarding `COC(=O)[C@@H]1CC[C@H](C)[C@@H](c2ccc(C)cc2)N1C(=O)c1ccc(/C=N\OC[C@@H](O)[C@H]2O[C@H]3OC(C)(C)O[C@H]3[C@@H]2O)cc1`, the AC50 – broadly, the midpoint of the concentration-response curve, whichever way the signal moves – was 2.51 µM (active).

Regarding `CCCCN1CCCC[C@H]1C(=O)Nc1c(C)cccc1C`, the activity, negative = inhibition is 18.9% [at 25.6 µM].

As for `COc1ccc(S(=O)(=O)N2CCN(CC(=O)Nc3cc(OC)cc(OC)c3)CC2)cc1`, the “activity, negative = inhibition” value was 19.8%.

Turning to `O=C(O)/C=C\C(=O)Nc1ccc2c(c1)-c1ccccc1C2`, the “activity, negative = inhibition” value is -10.9% [at 11.4 µM].

For the molecule `CN(C)CCN(c1ccccn1)c1ccccn1`, the “activity, negative = inhibition” value was 0.501% [at 11.4 µM].

With `N#Cc1ccc(C(=O)Nc2ccc(N3CCN(C(=O)c4ccco4)CC3)cc2)c(F)c1`, the “activity, negative = inhibition” value was -19.7%.

Regarding `CCOC(=O)N/N=C1/C[C@@H](O)[C@@H](O)[C@@H]2[C@@H]3C(=O)N([C@@H](C)c4ccccc4)C(=O)[C@H]3CC[C@H]12`, the activity, negative = inhibition is 27.2% [at 11.4 µM].

On to `CCCCCn1c(CN2CCN(c3cc(Cl)ccc3C)CC2)nc2c1c(=O)[nH]c(=O)n2C`, for which the AC50 was 3.55 µM (active).

As to `N=C(N)SCc1nc2ccccc2c(=O)n1-c1ccccc1Cl`, the AC50 is 3.16 µM (active).

Take `O=c1c2ccccc2nc(SCc2ccccc2Cl)n1Cc1ccccc1`: the AC50 was 1.26 µM (active).

As to `O=C(N/N=C/c1ccccn1)c1ccco1`, the “activity, negative = inhibition” value is 61.6%.

As for `Cc1oncc1C(=O)Nc1ccc(C(F)(F)F)cc1`, the activity, negative = inhibition is -29.1% [at 25.6 µM].

As for `O=C1[C@H]2CCn3c(=O)n(-c4ccccc4)c(=O)n3[C@H]2[C@H](O)[C@H]2O[C@@H]12`, the activity, negative = inhibition was -4.73% [at 11.4 µM].

With `c1ccc2oc(C3=NCCN3)cc2c1`, the “activity, negative = inhibition” value was 6.13%.

As to `O=C1C=C(N2CCN(c3ccccn3)CC2)C(=O)c2c(O)ccc(O)c21`, the activity, negative = inhibition was -10.2% [at 11.4 µM].

Turning to `COc1ccc(-n2c(=O)c(C)nc3cnc(N4CCNCC4)nc32)cc1`, the “activity, negative = inhibition” value is 9.08%.

Turning to `O=S(=O)(O)c1cc(N=Nc2cccc3ccccc23)c(O)c2ncccc12`, the activity, negative = inhibition was -11.1% [at 11.4 µM].

On to `COc1ccc2oc(=O)c(NC(=O)C3CCCCC3)cc2c1`, for which the “activity, negative = inhibition” value is -3.66%.

Turning to `Cc1ccc(/C=C/C(=O)N2CC(C)CC(C)C2)o1` (stereo unspecified), the AC50 was 15.8 µM (active).

As for `O=C1C(Cl)=C(Nc2ccc(S(=O)(=O)Nc3ccccn3)cc2)C(=O)c2ccccc21`, the AC50 is 2 µM (active).

For `CO/N=C\c1ccc(C(=O)N2[C@H](c3ccc(C)cc3)[C@@H](C)CC[C@H]2C(=O)OC)cc1`, the half-maximal activity concentration (AC50) is 2.51 µM (active).

As for `NCc1ccccc1CC(=O)N[C@@H]1C(=O)N2C(C(=O)O)=C(CSc3nnnn3CC(=O)O)CS[C@@H]12`, the activity, negative = inhibition is -8% [at 25.6 µM].

Consider `N#Cc1ccc(CN2CCC3(CC2)CCN(S(=O)(=O)c2ccccc2)CC3)cc1`, for which the “activity, negative = inhibition” value is -8.31%.

With `O=C(C1=C(O)C(=O)N(Cc2ccco2)C1c1ccccc1)c1cccs1` (stereo unspecified), the concentration at half-maximal activity (AC50) was 8.91 µM (active).

As for `COc1cccc(OC)c1C(=O)Nc1cc(C)on1`, the “activity, negative = inhibition” value was -22%.

`CCOc1ccc(C(=O)CN2CCN(S(=O)(=O)c3ccc(F)cc3)CC2)cc1`: the “activity, negative = inhibition” value is -47.6%.

Take `COC(=O)[C@@H]1CC[C@H](C)[C@@H](c2ccc(C)cc2)N1C(=O)c1ccc(/C=N\OC[C@@H](O)COCc2ccco2)cc1`: the AC50 was 3.98 µM (active).

With `Nc1ccc(S(=O)(=O)Nc2ncccn2)cc1`, the activity, negative = inhibition was -7.42% [at 25.6 µM].

For `CO[C@]1(NC(=O)[C@H](C(=O)O)c2ccc(O)cc2)C(=O)N2C(C(=O)O)=C(CSc3nnnn3C)CO[C@H]21`, the activity, negative = inhibition was 12.5% [at 25.6 µM].

Take `O=C(O)[C@@H](O)c1ccc(F)cc1`: the activity, negative = inhibition was -3.58% [at 11.4 µM].

`CCOC(=O)N1CCN(C(=O)CCn2nc(-c3ccccc3)ccc2=O)CC1`: the “activity, negative = inhibition” value was -13.9%.

On to `CCC(C)c1ccc(Nc2ncccc2C#N)cc1` (stereo unspecified), for which the AC50 is 17.8 µM (active).

Consider `N#C/C(=C\c1ccc(O)c(O)c1)C(=O)OCCc1cccs1`, for which the AC50 was 15.8 µM (active).

With `COc1ccc2c(c1)CCc1sc(NC(=O)c3ccc(C)cc3)nc1-2`, the AC50 is 5.01 µM (active).

Consider `Cc1cc(=O)[nH]c(-n2[nH]c(C)cc2=O)n1`, for which the “activity, negative = inhibition” value is -7.66%.

Turning to `COc1ccc(O)c(/C=N/NC(=O)CSc2nnc(C)n2-c2ccccc2)c1`, the “activity, negative = inhibition” value was 16.8%.

For `O=CN[C@@H](Cc1cnc[nH]1)C(=O)O`, the “activity, negative = inhibition” value is -3.85% [at 11.4 µM].

For the molecule `CCCCCC(=O)O[C@H](CC(=O)O)C[N+](C)(C)C`, the “activity, negative = inhibition” value is -7.97%.

As for `CSCC[C@H](NC(=O)CC(C)(C)C)c1nc2ccccc2[nH]1`, the AC50 was 14.1 µM (active).

Regarding `Cc1ccc(-c2c3c(nc4sc(C(N)=O)c(N)c24)CCC3)cc1`, the concentration at half-maximal activity (AC50) is 8.91 µM (active).

Take `Cc1ccc(Nc2nc(-c3sc(NC(=O)c4ccc([N+](=O)[O-])cc4)nc3C)cs2)cc1`: the “activity, negative = inhibition” value is -23.8%.

Take `Cc1cnn(CCC(=O)NNC(=S)Nc2ccc(F)cc2)c1`: the “activity, negative = inhibition” value is -25.6%.

Turning to `CC(=O)OC[C@@H]1O[C@H](C/C=N\O[C@@H]2O[C@H](COC(C)=O)[C@@H](OC(C)=O)[C@H](OC(C)=O)[C@H]2OC(C)=O)C=C[C@@H]1OC(C)=O`, the “activity, negative = inhibition” value was 4.96% [at 11.4 µM].

Take `O=C(O)[C@H]1[C@H](C(=O)O)[C@H](C(=O)O)C[C@@H]1C(=O)O`: the activity, negative = inhibition was 7.74% [at 11.4 µM].

Consider `Cc1ccc(S(=O)(=O)Nc2nc(C)c(NC(=O)Nc3ccc(Cl)cc3Cl)s2)cc1`, for which the AC50 is 7.94 µM (active).

Consider `O=C(COc1ccccc1Cl)Nc1cc(Cl)ccc1Oc1ccccc1`, for which the AC50 is 2.51 µM (active).

With `OCCNCCCOc1cccc(Cl)c1Cl`, the “activity, negative = inhibition” value is -17.8%.

Regarding `CN1CCN(CCCN2c3ccccc3Sc3ccc(S(=O)(=O)N(C)C)cc32)CC1`, the activity, negative = inhibition was 1.24% [at 25.6 µM].

Turning to `COc1ccccc1CN(Cc1cc2cc3c(cc2[nH]c1=O)OCCO3)Cc1nnnn1Cc1ccco1`, the concentration at half-maximal activity (AC50) was 12.6 µM (active).

Regarding `COC(=O)c1sc2ncccc2c1OCc1c(Cl)cccc1Cl`, the AC50 was 1.78 µM (active).

`COc1ncc2ncc(=O)n(C)c2n1`: the “activity, negative = inhibition” value is 14.6%.

As to `NC(=O)c1ncn([C@@H]2O[C@@H](CO)[C@@H](O)[C@H]2O)c1O`, the “activity, negative = inhibition” value is -6.99%.
